# This is a sample that favours compounds with a hit; in the whole collection about 21% have one here.
# Giardia FBPA inh – blocks Giardia fructose-bisphosphate aldolase activity; purified Giardia FBPA; Potency, µM (titrated, usually from 59.6 µM), without a hit: at the top dose activity, negative = inhibition, hits mostly inhibitors; 290,000 compounds, 0.71% hits; AID 2451; note: potency is the fitted concentration of half-maximal effect; % is set by controls: 0 for no effect and ±100 for the full control effect; nearly all actives have a fitted effect of over 55% in size
# Target sequence (A8B2U2 whole entry, looked up): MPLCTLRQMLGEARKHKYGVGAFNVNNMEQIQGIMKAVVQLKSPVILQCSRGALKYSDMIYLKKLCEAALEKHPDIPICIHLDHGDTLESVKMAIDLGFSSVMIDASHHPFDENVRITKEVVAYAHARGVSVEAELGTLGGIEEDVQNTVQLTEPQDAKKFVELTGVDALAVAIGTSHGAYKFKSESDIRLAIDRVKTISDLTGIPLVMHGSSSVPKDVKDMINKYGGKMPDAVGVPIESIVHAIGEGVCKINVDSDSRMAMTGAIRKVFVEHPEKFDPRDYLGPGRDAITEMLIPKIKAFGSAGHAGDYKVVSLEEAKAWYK
#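 Giardia FBPA (40 nM reagent) was preincubated 10 min at RT with compound (up to 57.5 uM final), then substrate plus GAPDH/TPI/NAD/arsenate coupling system with diaphorase/resazurin was added; resorufin fluorescence (525/598 nm) was read after 20 min.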
# CHX counter – counter-screen for Shiga toxin inhibitors: cycloheximide protein synthesis inhibition; cell reporter, cycloheximide protein synthesis inhibition counterscreen; max response, %; 300,000 compounds, 12% hits; AID 2314; in the data active = max response mostly above about 13%, no sharp cut-off; inactive = mostly below about 14%; note: read at 38.3 µM for the half of the compounds with a filed dose; 0% is about no effect
# Shiga toxin inh – inhibitors of Shiga toxin in Vero cells. 290,000 compounds, 9.2% hits. AID 2315. inhibition, % at 38.7 µM. Vero cells, Shiga toxin protein synthesis inhibition reporter; in the data active = inhibition mostly above about 28%, no sharp cut-off; inactive = mostly below about 43%; note: 0% is about no effect
# NS1 inh – inhibitors of influenza NS1 protein function | Potency, µM (titrated, usually from 46.1 µM), inactives show top-dose activity, positive = more growth | AID 2326 | 270,000 compounds, 0.4% hits; calls by dose curve; note: potency is the fitted concentration of half-maximal effect; actives are rising curves; nearly all actives have a fitted effect of over 50% in size
#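 S. cerevisiae expressing influenza A NS1, grown in glucose, washed, then diluted 1:100 into pH 6.0 -URA galactose medium with 23 nl compound. Growth recovery read as OD600; NS1-free strain serves as control.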
# Pf growth 48h – inhibits P. falciparum growth in the first generation, 48 h; P. falciparum luciferase growth in erythrocytes, 48 h; Potency, µM (top dose mostly 28.7 µM), without a hit: at the highest dose activity change, negative = inhibition, hits mostly inhibitors; 310,000 compounds, 5.9% hits; note: potency is the fitted concentration of half-maximal effect; % is set by controls: 0 for no effect and ±100 for the full control effect
#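 Parasite viability was followed by luminescence of a genomically integrated firefly luciferase. Cultures held 0.1% parasitemia at 2% hematocrit (final), incubated under 5% CO2 at 37 C.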
# Pf growth 96h – inhibits malaria parasite growth, 96 h. P. falciparum luciferase reporter growth, 96 h. Potency, µM (series often up to 28.7 µM), without a hit: top-dose activity change, negative = inhibition, most hits filed as inhibitors. 320,000 compounds, 6.9% hits; note: potency is the fitted concentration of half-maximal effect; % is set by controls: 0 for no effect and ±100 for the full control effect
#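 Two parasite generations (96 h, 37 C, 5% CO2) of compound exposure in infected erythrocytes (0.05% parasitemia, 2% hematocrit). Luciferase-reporter P. falciparum; decreased luminescence indicates inhibited growth, aimed at apicoplast-acting delayed death.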
# * marks the source's active call; other numbers are inactive results; u = inconclusive; x = no result shown; [ ] = remark or other dose. Unless noted, calls come from the whole dose curve; as a rule, active = well fitted curve in the direction sought with a large enough effect; inconclusive = small, poorly fitted or top-dose-only effect, or another doubt; inactive = no such curve, though single readings can be large; an effect the other way counts as inactive or inconclusive.
SMILES,Giardia FBPA inh,CHX counter,Shiga toxin inh,NS1 inh,Pf growth 48h,Pf growth 96h
CCOC(=O)c1ccc(NC(=S)NCCc2ccccc2)cc1,-0.5%,1.3,-18.9,-157.5%,u,13.1µM*
COC(=O)C1=C(C)N(c2ccc(OC)cc2)C(C)=C(C(=O)OC)C1c1ccccc1,-1.1%,-2.0,-1.4,-1.9%,1.31µM*,u
COC(=O)c1cccc(Nc2nc(-c3ccncc3)nc3ccccc23)c1,-12.7%,-1.8,-7.2,1.4%,1.85µM*,u
CC1CN(CC(=O)c2ccccc2Cl)CC(C)O1 (stereo unspecified),-6.1%,5.1,7.3,-35.6%,28.4%,53.9%
COc1cc(SSc2cc(OC)cc([N+](=O)[O-])c2N)c(N)c([N+](=O)[O-])c1,u,8.2,17.7,14.3%,u,9.28µM*
O=C(OCC(=O)N1CCc2ccccc21)c1ccccc1[N+](=O)[O-],x,x,x,x,103.2%,24.1%
Cc1c(Cl)c(=O)oc2cc(OP(=O)(OCCCl)OCCCl)ccc12,x,x,x,x,13.5µM*,u
Cc1ccc(NC(=O)N2CCc3ccccc3C2)c(C)c1,-12.8%,42.1*,64.9*,-9.1%,-6.0%,-18.0%
Cc1ccccc1C(=O)NNC(=O)c1cccc(Br)c1,6.2%,4.6,x,-7.2%,28.6%,8.6%
CCCCNC(=O)Nc1ccccc1C(=O)Nc1ccc(OC)cc1,0.0%,-0.3,-10.4,-9.7%,x,306.3%
O=S(=O)(Nc1ccc(Cl)cn1)c1cccs1,-13.2%,-11.5,-2.2,-5.9%,27.4%,14.7%
CCOc1ccc2nc(NS(=O)(=O)Cc3ccccc3)sc2c1,2.1%,20.5*,10.3,-13.5%,x,23.3%
COc1ccc2nc(NNC(=O)c3cc(=O)c4ccccc4o3)sc2c1,-8.7%,43.2*,65.7*,4.5%,u,u
Cc1nnc(C)n1/N=C/c1c(O)ccc2ccccc12,-17.0%,-4.5,-1.9,-2.4%,-11.2%,-23.7%
CC(=O)Nc1nc2ccc(Br)cc2s1,7.1%,21.3*,39.9,-75.4%,93.2%,u
S=c1[nH]ncn1/N=C/c1ccccc1,u,-1.9,-9.2,3.3%,-1.8%,6.0%
CCC(NC(=O)c1ccncc1)c1ccccc1 (stereo unspecified),4.7%,1.3,-12.5,15.7%,1.5%,14.7µM*
c1ccc2sc(-c3ccncc3)nc2c1,7.1%,44.2*,50.8*,-7.7%,81.8%,117.3%
CSc1nsc(SC)c1C(=O)NC(=O)Nc1cccnc1,-3.1%,1.1,-1.8,-4.6%,8.3%,1.5%
O=C1OC(CO)CN1Cc1ccccc1 (stereo unspecified),4.7%,-2.9,-7.2,1.9%,x,7.5%
Cc1ccc(NC(=S)NCCSc2ccc(Cl)cc2)cc1,-6.3%,-2.4,26.6,x,11.7µM*,u
Cc1ccc(N2C(=O)CC3(CCCC3)CC2=O)cc1,1.6%,17.4*,9.8,2.6%,42.6%,66.2%
COc1ccccc1NC(=O)C1CCN(S(=O)(=O)c2ccc3c(c2)NC(=O)C(C)S3)CC1 (stereo unspecified),x,4.3,-4.3,17.2%,11.7µM*,u
CN(C)c1ccc(NC(=O)c2cccc(N3C(=O)C4C5C=CC(C5)C4C3=O)c2)cc1 (stereo unspecified),-22.6%,62.0*,144.3,-9.1%,121.6%,x
O=C(CC(=O)Nc1ccccc1C(F)(F)F)Nc1ccccc1C(F)(F)F,6.2%,7.1,-4.5,-1.4%,0.7%,33.3%
SMILES,Giardia FBPA inh,CHX counter,Shiga toxin inh,NS1 inh,Pf growth 48h,Pf growth 96h
COc1ccc(CCNC(=O)C(=O)NCCC2CCCCN2S(=O)(=O)c2cccs2)cc1 (stereo unspecified),x,x,x,x,u,7.38µM*
O=C(CNC(=S)N(Cc1ccccc1)Cc1ccccc1F)NCCc1ccccc1,-1.7%,0.4,-14.8,x,u,u
CC1CCCCN1C(=O)CN1C(=O)CSc2ccc(S(=O)(=O)N3CCOCC3)cc21 (stereo unspecified),9.3%,1.1,-8.1,-12.1%,-12.1%,6.6%
Oc1c(CN2CCCCC2)cc(Br)c2cccnc12,u,-1.6,-7.7,-196.4%,2.62µM*,u
O=C(O)/C=C\C(=O)Nc1cccc(NC(=O)c2ccccc2)c1,-6.4%,22.1*,51.9,6.9%,16.9%,13.3%
Cc1noc(C)c1S(=O)(=O)N1CCc2nc(COc3ccccc3)c3c(c2C1)CO[C@@H](C)C3,4.5%[12.9 µM],x,x,x,x,x

# Compound activity from PubChem.
